Laboratory results published in article PMC7862700, “An all-to-all approach to the identification of sequence-specific readers for epigenetic DNA modifications on cytosine”.

Key:
Test in all cases: DAPPL (digital affinity profiling via proximity ligation, sequencing); 10 mM Tris-HCl pH 7.5, 50 mM NaCl, 1 mM DTT, 4% glycerol, room temperature, 30 min; GST-TFs on glutathione beads, 16-mer random dsDNA library, 0.1% formaldehyde crosslink after washing; high values mean tight binding
Conditions in all cases: protein: recombinant; tags: N-terminal GST; dsDNA, one strand shown
[1] = molecular target: T1, ELK1 (Homo sapiens, UniProt P19419 1-428)
T1 sequence: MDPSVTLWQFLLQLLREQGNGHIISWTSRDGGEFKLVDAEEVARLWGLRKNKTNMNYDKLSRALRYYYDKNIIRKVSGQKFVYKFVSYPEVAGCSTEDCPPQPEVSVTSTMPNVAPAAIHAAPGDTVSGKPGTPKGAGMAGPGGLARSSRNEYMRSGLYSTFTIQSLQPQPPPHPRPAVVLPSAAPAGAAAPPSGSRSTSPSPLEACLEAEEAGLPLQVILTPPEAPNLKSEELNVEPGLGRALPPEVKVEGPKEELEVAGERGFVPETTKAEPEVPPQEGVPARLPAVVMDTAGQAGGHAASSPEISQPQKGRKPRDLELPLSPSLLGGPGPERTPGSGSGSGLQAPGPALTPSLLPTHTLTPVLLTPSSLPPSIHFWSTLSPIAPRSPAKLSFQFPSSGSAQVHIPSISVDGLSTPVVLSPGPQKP
In short: (§1)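 Human transcription factors were made in yeast as GST fusions, captured on glutathione beads and barcoded with DNA. With a tag-only sample included, the pool was incubated with 200 nmole of a random double-stranded 16-mer DNA library in Tris/NaCl/DTT/glycerol buffer at room temperature for 30 min, then crosslinked with 0.1% formaldehyde after washing, ligated by proximity, amplified and sequenced. For binding signal, each hexamer's read frequency for a factor is divided by its frequency for the tag-only sample.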

[2] = molecular target: T2, ERG (Homo sapiens, UniProt P11308 1-479)
T2 sequence: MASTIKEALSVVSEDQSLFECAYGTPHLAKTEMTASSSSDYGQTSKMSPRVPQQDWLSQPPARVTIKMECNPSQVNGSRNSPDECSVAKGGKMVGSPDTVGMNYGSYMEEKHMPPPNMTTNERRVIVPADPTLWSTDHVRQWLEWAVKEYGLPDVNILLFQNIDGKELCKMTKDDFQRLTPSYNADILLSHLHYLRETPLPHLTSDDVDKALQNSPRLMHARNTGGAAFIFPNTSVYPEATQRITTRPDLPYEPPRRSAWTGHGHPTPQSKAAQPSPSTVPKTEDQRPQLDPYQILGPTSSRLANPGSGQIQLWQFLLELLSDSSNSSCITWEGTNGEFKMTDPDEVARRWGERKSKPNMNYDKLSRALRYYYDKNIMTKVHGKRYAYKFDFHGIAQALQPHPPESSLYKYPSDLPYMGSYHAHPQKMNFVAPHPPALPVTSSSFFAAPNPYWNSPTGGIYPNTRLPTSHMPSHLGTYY
In short: as §1

[3] = molecular target: T3, EHF (Homo sapiens, UniProt Q9NZC4 1-300)
T3 sequence: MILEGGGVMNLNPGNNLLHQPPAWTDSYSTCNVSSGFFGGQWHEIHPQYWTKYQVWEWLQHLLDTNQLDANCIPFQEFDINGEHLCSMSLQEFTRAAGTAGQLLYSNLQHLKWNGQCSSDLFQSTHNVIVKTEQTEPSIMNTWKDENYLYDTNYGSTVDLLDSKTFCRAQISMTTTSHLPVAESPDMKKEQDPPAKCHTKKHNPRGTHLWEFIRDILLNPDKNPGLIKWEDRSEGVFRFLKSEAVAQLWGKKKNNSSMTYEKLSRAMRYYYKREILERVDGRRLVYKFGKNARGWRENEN
In short: as §1

[4] = molecular target: T4, SPIC (Homo sapiens, UniProt Q8N5J4 1-248)
T4 sequence: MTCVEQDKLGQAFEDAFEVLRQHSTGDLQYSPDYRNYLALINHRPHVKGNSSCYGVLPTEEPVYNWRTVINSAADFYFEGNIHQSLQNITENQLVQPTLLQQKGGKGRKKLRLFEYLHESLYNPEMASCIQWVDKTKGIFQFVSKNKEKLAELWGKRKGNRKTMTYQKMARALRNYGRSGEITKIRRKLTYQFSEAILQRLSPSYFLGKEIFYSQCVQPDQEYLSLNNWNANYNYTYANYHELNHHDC
In short: as §1

[5] = molecular target: ELF4 (Homo sapiens, UniProt Q99607 1-663)
Chain of ELF4 (Q99607 whole entry): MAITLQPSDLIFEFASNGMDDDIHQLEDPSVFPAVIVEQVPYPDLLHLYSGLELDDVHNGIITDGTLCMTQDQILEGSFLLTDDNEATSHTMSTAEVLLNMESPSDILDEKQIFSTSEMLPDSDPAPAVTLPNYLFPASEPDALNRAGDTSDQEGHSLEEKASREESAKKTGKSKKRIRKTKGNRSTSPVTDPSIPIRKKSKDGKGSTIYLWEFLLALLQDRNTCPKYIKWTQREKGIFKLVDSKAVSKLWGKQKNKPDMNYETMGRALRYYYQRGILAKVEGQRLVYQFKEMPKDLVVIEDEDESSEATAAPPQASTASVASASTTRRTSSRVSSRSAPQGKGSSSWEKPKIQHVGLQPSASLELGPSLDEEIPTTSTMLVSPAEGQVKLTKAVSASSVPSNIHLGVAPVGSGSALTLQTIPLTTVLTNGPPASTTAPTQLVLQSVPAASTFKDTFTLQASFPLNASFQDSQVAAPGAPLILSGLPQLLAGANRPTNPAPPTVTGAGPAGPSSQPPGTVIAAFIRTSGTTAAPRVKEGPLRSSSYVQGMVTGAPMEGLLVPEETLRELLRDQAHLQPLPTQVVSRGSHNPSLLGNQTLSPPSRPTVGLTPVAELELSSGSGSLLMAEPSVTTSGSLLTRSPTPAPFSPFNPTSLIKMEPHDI
In short: as §1

[6] = molecular target: T5, ELK4 (Homo sapiens, UniProt P28324-2 1-405)
T5 sequence: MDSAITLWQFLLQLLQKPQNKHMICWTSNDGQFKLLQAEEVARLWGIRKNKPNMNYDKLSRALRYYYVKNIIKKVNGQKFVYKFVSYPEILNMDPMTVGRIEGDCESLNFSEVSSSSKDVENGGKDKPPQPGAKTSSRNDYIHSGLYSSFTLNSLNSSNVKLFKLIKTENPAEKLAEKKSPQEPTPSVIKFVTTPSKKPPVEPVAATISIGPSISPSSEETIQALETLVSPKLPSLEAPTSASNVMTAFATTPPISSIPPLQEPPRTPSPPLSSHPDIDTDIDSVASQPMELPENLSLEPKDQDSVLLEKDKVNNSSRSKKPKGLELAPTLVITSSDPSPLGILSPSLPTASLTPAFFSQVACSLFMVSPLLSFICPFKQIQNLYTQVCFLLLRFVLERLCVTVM
In short: as §1

[7] = molecular target: ETV1 (Homo sapiens, UniProt P50549 1-477)
Chain of ETV1 (P50549 whole entry): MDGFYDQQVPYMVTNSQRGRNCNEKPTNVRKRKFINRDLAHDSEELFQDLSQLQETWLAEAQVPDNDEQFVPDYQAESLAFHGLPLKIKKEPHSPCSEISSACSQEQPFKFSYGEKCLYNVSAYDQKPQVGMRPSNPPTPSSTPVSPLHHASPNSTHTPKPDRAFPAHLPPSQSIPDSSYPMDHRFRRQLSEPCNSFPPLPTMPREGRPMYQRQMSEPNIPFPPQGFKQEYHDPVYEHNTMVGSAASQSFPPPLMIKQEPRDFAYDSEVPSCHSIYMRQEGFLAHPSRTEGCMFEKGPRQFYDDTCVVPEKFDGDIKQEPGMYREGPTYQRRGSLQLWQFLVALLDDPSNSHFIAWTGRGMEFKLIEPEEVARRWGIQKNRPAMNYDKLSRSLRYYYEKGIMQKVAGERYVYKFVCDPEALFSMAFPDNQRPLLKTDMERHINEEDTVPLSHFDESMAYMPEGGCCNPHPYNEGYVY
In short: as §1

[8] = molecular target: T6, ETS2 (Homo sapiens, UniProt P15036 1-469)
T6 sequence: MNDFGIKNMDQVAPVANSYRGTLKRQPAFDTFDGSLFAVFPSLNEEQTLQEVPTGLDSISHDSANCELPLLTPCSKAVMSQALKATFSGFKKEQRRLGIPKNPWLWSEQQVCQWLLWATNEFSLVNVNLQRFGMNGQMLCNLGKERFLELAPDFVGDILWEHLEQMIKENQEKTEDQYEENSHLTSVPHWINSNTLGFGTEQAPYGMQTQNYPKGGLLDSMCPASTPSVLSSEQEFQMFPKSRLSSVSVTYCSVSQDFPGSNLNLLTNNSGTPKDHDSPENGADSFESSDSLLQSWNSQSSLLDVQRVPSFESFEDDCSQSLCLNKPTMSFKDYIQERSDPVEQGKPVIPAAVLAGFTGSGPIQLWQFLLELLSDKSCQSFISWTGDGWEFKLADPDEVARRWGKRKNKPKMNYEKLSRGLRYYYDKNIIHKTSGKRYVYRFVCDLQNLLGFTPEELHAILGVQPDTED
In short: as §1

[9] = molecular target: T7, SPDEF (Homo sapiens, UniProt O95238 1-335)
T7 sequence: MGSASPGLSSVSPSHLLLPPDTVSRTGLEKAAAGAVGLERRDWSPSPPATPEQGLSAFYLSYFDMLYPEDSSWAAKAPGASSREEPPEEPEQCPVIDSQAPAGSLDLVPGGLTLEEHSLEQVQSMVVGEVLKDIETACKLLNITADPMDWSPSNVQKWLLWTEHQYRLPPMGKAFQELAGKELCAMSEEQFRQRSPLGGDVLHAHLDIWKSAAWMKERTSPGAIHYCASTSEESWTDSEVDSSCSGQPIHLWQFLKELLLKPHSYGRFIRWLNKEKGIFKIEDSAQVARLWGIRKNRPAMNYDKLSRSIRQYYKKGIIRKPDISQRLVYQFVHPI
In short: as §1

[10] = molecular target: T8, ETV3 (Homo sapiens, UniProt P41162-2 1-143)
T8 sequence: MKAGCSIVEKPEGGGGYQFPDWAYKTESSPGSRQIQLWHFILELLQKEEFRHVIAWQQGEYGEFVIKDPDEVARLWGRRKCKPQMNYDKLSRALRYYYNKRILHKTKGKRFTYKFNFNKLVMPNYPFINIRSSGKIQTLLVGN
In short: as §1

[11] = molecular target: T9, GABPA (Homo sapiens, UniProt Q06546 1-454)
T9 sequence: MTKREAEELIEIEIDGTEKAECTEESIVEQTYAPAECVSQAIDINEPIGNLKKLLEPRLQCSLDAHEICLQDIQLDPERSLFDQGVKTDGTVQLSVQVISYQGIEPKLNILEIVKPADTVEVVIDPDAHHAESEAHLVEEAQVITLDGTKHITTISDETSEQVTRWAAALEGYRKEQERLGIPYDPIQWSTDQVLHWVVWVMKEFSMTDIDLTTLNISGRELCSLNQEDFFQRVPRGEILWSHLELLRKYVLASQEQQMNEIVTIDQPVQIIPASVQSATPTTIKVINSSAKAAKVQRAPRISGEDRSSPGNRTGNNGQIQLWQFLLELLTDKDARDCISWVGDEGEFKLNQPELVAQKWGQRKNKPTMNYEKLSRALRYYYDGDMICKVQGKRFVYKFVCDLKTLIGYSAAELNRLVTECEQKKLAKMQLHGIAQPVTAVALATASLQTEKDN
In short: as §1

[12] = molecular target: ELF1 (Homo sapiens, UniProt P32519 1-619)
Chain of ELF1 (P32519 whole entry): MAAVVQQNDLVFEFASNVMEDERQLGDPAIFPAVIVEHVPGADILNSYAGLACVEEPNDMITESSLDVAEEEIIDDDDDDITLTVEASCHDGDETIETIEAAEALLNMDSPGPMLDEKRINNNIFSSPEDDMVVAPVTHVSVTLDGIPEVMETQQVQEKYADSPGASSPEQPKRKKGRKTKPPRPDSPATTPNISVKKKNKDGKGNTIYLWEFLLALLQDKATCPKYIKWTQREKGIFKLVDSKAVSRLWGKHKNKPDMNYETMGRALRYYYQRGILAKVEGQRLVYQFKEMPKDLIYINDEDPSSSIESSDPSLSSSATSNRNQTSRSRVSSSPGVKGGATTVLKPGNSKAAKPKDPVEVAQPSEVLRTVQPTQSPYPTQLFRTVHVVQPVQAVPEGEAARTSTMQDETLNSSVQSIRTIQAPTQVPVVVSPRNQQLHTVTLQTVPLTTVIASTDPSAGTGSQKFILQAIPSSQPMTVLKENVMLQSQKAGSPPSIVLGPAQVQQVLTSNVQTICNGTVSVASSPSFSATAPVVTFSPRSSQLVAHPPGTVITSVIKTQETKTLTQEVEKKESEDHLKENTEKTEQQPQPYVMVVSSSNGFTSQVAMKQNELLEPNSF
In short: as §1

[13] = molecular target: SPIB (Homo sapiens, UniProt Q01892 1-262)
Chain of SPIB (Q01892 whole entry): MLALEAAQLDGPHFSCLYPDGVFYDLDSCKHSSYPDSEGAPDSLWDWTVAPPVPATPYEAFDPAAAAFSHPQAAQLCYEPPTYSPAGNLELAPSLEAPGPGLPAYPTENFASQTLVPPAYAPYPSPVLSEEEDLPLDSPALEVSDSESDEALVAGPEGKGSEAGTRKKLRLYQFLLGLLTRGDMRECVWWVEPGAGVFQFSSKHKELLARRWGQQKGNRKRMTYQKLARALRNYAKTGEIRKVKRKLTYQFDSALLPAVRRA
In short: as §1

[14] = molecular target: T10, ELK3 (Homo sapiens, UniProt P41970 1-407)
T10 sequence: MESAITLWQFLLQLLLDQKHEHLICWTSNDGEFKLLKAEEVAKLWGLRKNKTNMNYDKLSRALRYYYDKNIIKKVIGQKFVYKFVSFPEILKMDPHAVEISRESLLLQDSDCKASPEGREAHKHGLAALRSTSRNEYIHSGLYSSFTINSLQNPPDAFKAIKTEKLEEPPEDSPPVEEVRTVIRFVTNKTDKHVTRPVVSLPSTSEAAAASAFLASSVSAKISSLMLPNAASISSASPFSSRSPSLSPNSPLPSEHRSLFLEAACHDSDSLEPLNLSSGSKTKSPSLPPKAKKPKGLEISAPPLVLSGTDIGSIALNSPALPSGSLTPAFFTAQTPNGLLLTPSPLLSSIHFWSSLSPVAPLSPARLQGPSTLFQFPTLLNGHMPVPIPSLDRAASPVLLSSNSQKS
In short: as §1

[15] = molecular target: T11, ERF (Homo sapiens, UniProt P50548 1-548)
T11 sequence: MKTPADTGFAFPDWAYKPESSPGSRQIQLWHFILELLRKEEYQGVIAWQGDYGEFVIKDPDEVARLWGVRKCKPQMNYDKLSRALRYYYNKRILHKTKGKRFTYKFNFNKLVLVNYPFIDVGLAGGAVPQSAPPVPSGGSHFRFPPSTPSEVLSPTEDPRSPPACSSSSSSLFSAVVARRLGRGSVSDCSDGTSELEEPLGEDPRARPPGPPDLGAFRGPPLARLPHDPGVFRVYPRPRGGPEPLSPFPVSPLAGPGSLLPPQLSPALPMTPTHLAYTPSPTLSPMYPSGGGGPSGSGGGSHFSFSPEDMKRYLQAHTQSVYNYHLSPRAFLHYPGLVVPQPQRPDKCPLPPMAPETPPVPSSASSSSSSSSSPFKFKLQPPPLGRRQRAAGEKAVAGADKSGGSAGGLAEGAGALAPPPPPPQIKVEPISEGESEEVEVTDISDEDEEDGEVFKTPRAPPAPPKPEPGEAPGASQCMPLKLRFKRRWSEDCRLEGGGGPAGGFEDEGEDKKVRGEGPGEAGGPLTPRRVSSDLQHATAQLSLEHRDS
In short: as §1

[16] = molecular target: T12, ETV7 (Homo sapiens, UniProt Q9Y603 1-341)
T12 sequence: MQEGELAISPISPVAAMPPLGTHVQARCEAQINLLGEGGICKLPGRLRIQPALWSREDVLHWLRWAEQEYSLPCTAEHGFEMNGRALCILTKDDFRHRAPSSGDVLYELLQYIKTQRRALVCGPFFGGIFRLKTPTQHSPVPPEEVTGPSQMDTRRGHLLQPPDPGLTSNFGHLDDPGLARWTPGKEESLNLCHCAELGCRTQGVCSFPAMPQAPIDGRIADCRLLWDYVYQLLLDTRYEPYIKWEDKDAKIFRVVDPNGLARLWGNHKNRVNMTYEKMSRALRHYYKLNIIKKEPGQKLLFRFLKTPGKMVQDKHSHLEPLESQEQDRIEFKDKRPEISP
In short: as §1

[17] = molecular target: ETV6 (Homo sapiens, UniProt P41212 1-452)
Chain of ETV6 (P41212 whole entry): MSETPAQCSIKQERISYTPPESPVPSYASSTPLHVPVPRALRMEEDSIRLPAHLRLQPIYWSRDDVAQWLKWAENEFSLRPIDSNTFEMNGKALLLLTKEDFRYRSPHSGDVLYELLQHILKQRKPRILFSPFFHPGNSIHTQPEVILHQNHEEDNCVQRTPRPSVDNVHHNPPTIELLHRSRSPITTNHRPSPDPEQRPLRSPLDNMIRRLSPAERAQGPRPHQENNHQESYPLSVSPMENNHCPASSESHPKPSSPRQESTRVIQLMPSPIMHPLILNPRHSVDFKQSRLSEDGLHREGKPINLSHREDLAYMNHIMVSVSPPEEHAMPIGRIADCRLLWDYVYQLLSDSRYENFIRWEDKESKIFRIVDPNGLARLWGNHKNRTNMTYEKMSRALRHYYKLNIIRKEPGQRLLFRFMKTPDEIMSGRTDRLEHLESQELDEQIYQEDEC
In short: as §1

Row | Sequence | binding signal [1] | binding signal [2] | binding signal [3] | binding signal [4] | binding signal [5] | binding signal [6] | binding signal [7] | binding signal [8] | binding signal [9] | binding signal [10] | binding signal [11] | binding signal [12] | binding signal [13] | binding signal [14] | binding signal [15] | binding signal [16] | binding signal [17]
1 | GCTAAG | 1.08 fold enrichment (6-mer frequency, TF over GST control) | 1.01 fold enrichment (6-mer frequency, TF over GST control) | 1.05 fold enrichment (6-mer frequency, TF over GST control) | 1.08 fold enrichment (6-mer frequency, TF over GST control) | 1.06 fold enrichment (6-mer frequency, TF over GST control) | 1.18 fold enrichment (6-mer frequency, TF over GST control) | 1 fold enrichment (6-mer frequency, TF over GST control) | 1.04 fold enrichment (6-mer frequency, TF over GST control) | 1.11 fold enrichment (6-mer frequency, TF over GST control) | 1.04 fold enrichment (6-mer frequency, TF over GST control) | – | – | – | – | – | – | –
2 | TTAAGA | 1.05 fold enrichment (6-mer frequency, TF over GST control) | – | 1.05 fold enrichment (6-mer frequency, TF over GST control) | 1.12 fold enrichment (6-mer frequency, TF over GST control) | 1.05 fold enrichment (6-mer frequency, TF over GST control) | – | – | – | 1.06 fold enrichment (6-mer frequency, TF over GST control) | 1.05 fold enrichment (6-mer frequency, TF over GST control) | 1.09 fold enrichment (6-mer frequency, TF over GST control) | 1.05 fold enrichment (6-mer frequency, TF over GST control) | 1.07 fold enrichment (6-mer frequency, TF over GST control) | 1.02 fold enrichment (6-mer frequency, TF over GST control) | 1.08 fold enrichment (6-mer frequency, TF over GST control) | 1.13 fold enrichment (6-mer frequency, TF over GST control) | 1.05 fold enrichment (6-mer frequency, TF over GST control)
